# Experimental data published in PubChem BioAssay (NCI).
# “And” between values parts separate entries of the source, which are not always exact repeats. Equal values may be shown once. Compounds without any hit were thinned out: in the full panel of roughly 83,000, 20% have a hit.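 Single-dose data. Exposure time 48 hours. Values below 10 considered active.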 The source made the active and inactive calls.
# System: BT-549 breast
# Assay: NCI-60 one-dose screen, 48 h (100 = growth as untreated, 0 = no growth, -100 = all killed)
# Conditions: 10 µM unless noted
row,SMILES,growth
1,CCCCCCCCCCCCCCCCC(C(=O)O)C(O)(CC(=O)O)C(=O)O (stereo not given),103% (inactive) and -46.4% (active)
2,CCCCCCCCCCCCCCCc1ccc(N)c(OC2OC(CO)C(O)C(O)C2O)c1 (stereo not given),54.8% (inactive)
3,O=C(CO)C(O)C(O)C(O)C(O)CO (stereo not given),111% (inactive) and 117% (inactive)
4,O=C(Cc1ccccc1)c1ccc(O)c(Cl)c1,45.3% (inactive)
5,NC(Cc1c[nH]c2ccccc12)C(=O)O (stereo not given),113% (inactive) and 102% (inactive)
6,O=C(O)/C=C\C(=O)Nc1cccc2ccccc12,84.4% (inactive) and 91.7% (inactive)
7,O=C(/C=C/c1ccccc1)c1ccccc1,126% (inactive)
8,OC1COC(OCc2ccccc2)C(O)C1O (stereo not given),105% (inactive)
9,CC[C@H](CC[C@@H](C)[C@H]1CC[C@H]2[C@@H]3CC=C4C[C@@H](O)CC[C@]4(C)[C@H]3CC[C@]12C)C(C)C,100% (inactive)
10,CCCCOC(=O)/C=C\C(=O)NC(N)=O,63.5% (inactive)
11,CC(C)NC(=O)N/C=C(\C#N)C(N)=O,92.1% (inactive)
12,CC1CCC2(OC1)OC1CC3C4CC=C5CC(O)CCC5(C)C4CCC3(C)C1C2C (stereo not given),130% (inactive)
13,CCCCNc1ccc(Nc2ccccc2)cc1,49.7% (inactive)
14,Cn1cnc([N+](=O)[O-])c1Sc1ncn[nH]1,101% (inactive)
15,CCCCOc1ccc(Nc2cc(Cl)ccc2C(=O)O)cn1,101% (inactive) and 100% (inactive)
16,Nc1ncnc2c1ncn2C1OC(COP(=O)(O)O)C(O)C1O (stereo not given),113% (inactive)
17,COc1ccc(N/C=C/C2=[N+](C)c3ccccc3C2(C)C)c(OC)c1,89.3% (inactive)

row,SMILES,growth
1,O=C1OC(c2ccccc2)=N/C1=C\c1ccccc1,96.3% (inactive)
2,C/C(=C\c1ccccc1)c1ccccn1,110% (inactive)
3,COc1cc(C(O)C2C(=O)OCC2C2(c3ccc4c(c3)OCO4)SCCCS2)cc(OC)c1OC (stereo not given),102% (inactive)
4,CC1(C)COC(=S)N1,102% (inactive)
5,Brc1ccc(SSc2ccc(Br)cc2)cc1,29.4% (inactive)
6,CC(C)(O)C(=O)O,103% (inactive)
7,O=[N+]([O-])c1cccc(SSc2cccc([N+](=O)[O-])c2)c1,101% (inactive)
8,OCCN1CCCCCCC1,98.2% (inactive)
9,c1ccc(-c2nc3ccccc3s2)cc1,96.8% (inactive)
10,CCOC(=O)c1c(C)cc(=O)oc1C,97.3% (inactive)
11,CC(=O)NCC(=O)c1ccc([N+](=O)[O-])cc1,107% (inactive)
12,Fc1ccc([I+]c2ccc(F)cc2)cc1,67% (inactive)
13,Cc1cc2ccccc2cn1,106% (inactive) and 105% (inactive)
14,O=c1n(CC2CO2)c(=O)n(CC2CO2)c(=O)n1CC1CO1 (stereo not given),77.1% (inactive)
15,Nc1ccc2c(O)cc(S(=O)(=O)O)cc2c1,94.9% (inactive) and 119% (inactive)
16,O=C1CSC2=NCCN12,131% (inactive)
17,O=C1c2c(O)ccc(O)c2C(=O)c2c(NCCNCCO)ccc(NCCNCCO)c21,-46.2% (active) and -85.9% (active)

# System: MDA-MB-435 melanoma
# Assay: as above
# Conditions: 10 µM unless noted
row,SMILES,growth
1,CCCCCCCCCCCCCCCCC(C(=O)O)C(O)(CC(=O)O)C(=O)O (stereo not given),102% (inactive) and -33.7% (active)
2,CCCCCCCCCCCCCCCc1ccc(N)c(OC2OC(CO)C(O)C(O)C2O)c1 (stereo not given),99.6% (inactive)
3,O=C(CO)C(O)C(O)C(O)C(O)CO (stereo not given),110% (inactive) and 107% (inactive)
4,O=C(Cc1ccccc1)c1ccc(O)c(Cl)c1,41.3% (inactive)
5,NC(Cc1c[nH]c2ccccc12)C(=O)O (stereo not given),98.9% (inactive) and 105% (inactive)
6,O=C(O)/C=C\C(=O)Nc1cccc2ccccc12,113% (inactive) and 103% (inactive)
7,O=C(/C=C/c1ccccc1)c1ccccc1,76.6% (inactive)
8,OC1COC(OCc2ccccc2)C(O)C1O (stereo not given),104% (inactive)
9,CC[C@H](CC[C@@H](C)[C@H]1CC[C@H]2[C@@H]3CC=C4C[C@@H](O)CC[C@]4(C)[C@H]3CC[C@]12C)C(C)C,97.4% (inactive) and 99.4% (inactive)
10,CC1=C/C(O)CC(=O)Cc2nc(co2)C(=O)N2CCC=C2C(=O)OC(C(C)C)C(C)/C=C\C(=O)NC/C=C\1 (stereo not given),81.2% (inactive)
11,COc1ccc(C(=O)CC(c2ccccc2)C(C#N)c2ccccc2)cc1 (stereo not given),78.9% (inactive)
12,CCCCOC(=O)/C=C\C(=O)NC(N)=O,99.4% (inactive)
13,CC(C)NC(=O)N/C=C(\C#N)C(N)=O,92.6% (inactive)
14,CC1CCC2(OC1)OC1CC3C4CC=C5CC(O)CCC5(C)C4CCC3(C)C1C2C (stereo not given),116% (inactive)
15,CCCCNc1ccc(Nc2ccccc2)cc1,71.8% (inactive)
16,Cn1cnc([N+](=O)[O-])c1Sc1ncn[nH]1,101% (inactive)
17,CCc1cc(C)cc(O)c1,113% (inactive)
18,CCCCOc1ccc(Nc2cc(Cl)ccc2C(=O)O)cn1,105% (inactive) and 107% (inactive)

row,SMILES,growth
1,CC1CCC(C(C)C)C(NNC(N)=O)C1 (stereo not given),101% (inactive)
2,COc1ccc(N/C=C/C2=[N+](C)c3ccccc3C2(C)C)c(OC)c1,95% (inactive)
3,O=C1OC(c2ccccc2)=N/C1=C\c1ccccc1,109% (inactive)
4,C/C(=C\c1ccccc1)c1ccccn1,118% (inactive)
5,COc1cc(C(O)C2C(=O)OCC2C2(c3ccc4c(c3)OCO4)SCCCS2)cc(OC)c1OC (stereo not given),101% (inactive)
6,CC1(C)COC(=S)N1,101% (inactive)
7,Brc1ccc(SSc2ccc(Br)cc2)cc1,82.6% (inactive)
8,CC(C)(O)C(=O)O,107% (inactive)
9,O=[N+]([O-])c1cccc(SSc2cccc([N+](=O)[O-])c2)c1,102% (inactive)
10,OCCN1CCCCCCC1,98.4% (inactive)
11,c1ccc(-c2nc3ccccc3s2)cc1,110% (inactive)
12,CC(=O)NCC(=O)c1ccc([N+](=O)[O-])cc1,104% (inactive)
13,Fc1ccc([I+]c2ccc(F)cc2)cc1,75% (inactive)
14,Cc1cc2ccccc2cn1,101% (inactive) and 106% (inactive)
15,O=c1n(CC2CO2)c(=O)n(CC2CO2)c(=O)n1CC1CO1 (stereo not given),82.9% (inactive)
16,Nc1ccc2c(O)cc(S(=O)(=O)O)cc2c1,104% (inactive) and 113% (inactive)
17,O=C1CSC2=NCCN12,71.5% (inactive) and 70.6% (inactive)
18,O=C1c2c(O)ccc(O)c2C(=O)c2c(NCCNCCO)ccc(NCCNCCO)c21,-89.9% (active) and -94.9% (active)
